Experimental findings from PubChem BioAssay are described below.

Where “and” joins values, the source holds several entries; their conditions need not be identical. Equal values may be shown once. Calls of active or inactive are those of the source.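 Rule for the calls, unless noted: active = compounds whose cell count with miR-34 switched on is under 0.7 times the count with it off; inactive = the rest.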

Test [1] relates to Aerobactin synthetase IucA (Klebsiella pneumoniae). In words: IucA aerobactin synthetase inhibitors, biochemical, Tocris library, absorbance (AID 1345561; call rule not given here;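 note: 100% = enzyme without compound and 0% = no enzyme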). The conditions noted are these: purified IucA enzyme assay, absorbance (OD) read-out; stronger effect = lower value;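 tested at 8 µM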.
The nature of test [2]: sensitizers of A549 cells to miR-34 induction, primary screen, imaging, A549 dox-inducible miR-34, nuclei and caspase counts (AID 1347080). The settings on record: A549 miR-34 inducible, Hoechst nuclei count, 48 h.
Test [3] in a line: viability rescue of complex I mutant cybrids, primary screen, cell-based, galactose medium, ATP luminescence (AID 1645843;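 active = z-score of at least 1.8 in each of two replicates, scored against plate mean and spread of sample wells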;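 note: positive z means more ATP and so rescue of galactose-driven cybrid death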). The conditions noted are these: complex I mutant cybrid cells, 72 h, stronger effect = higher value.
Where [4] appears, read: stronger effect = lower value, cell number ratio, induced over uninduced.
Setting [5] is: measured here: relative caspase fold change +Dox/-Dox.
Setting [6] is: measured here: total cells with miR-34 induction, stronger effect = lower value.
The mark [7] stands for this setting: measured here: total cells without miR-34 induction.

In general, remaining activity refers to the signal under treatment as a percentage of the control signal.

With `N=C(N)S/C=C\C(=O)O`, the remaining activity in test [1] is 104% (inactive). In addition, the fold change was 0.952 (inactive) in test [2] (setting [4]) and 0.563 in test [2] (setting [5]). Besides, the cell count turned out to be 8330 in test [2] (setting [6]) and 8750 in test [2] (setting [7]). The z-score in test [3] is -0.28 (inactive).
With `O=C(Cc1ccccc1)Nc1nc2ccc(Cl)cc2c2nc(-c3ccco3)nn12`, the remaining activity in test [1] was 112% (inactive). For the same compound, the fold change is 1 (inactive) in test [2] (setting [4]) and 0.707 in test [2] (setting [5]). Besides, the values for the cell count in test [2] (setting [6]) and in test [2] (setting [7]) were 7840 and 7820, respectively. Moreover, the z-score in test [3] was 0.635 (inactive).
As for `Cn1cc(/C=C2/C(=O)Nc3cccnc32)c2ccccc21`, the remaining activity in test [1] is 89.8% (inactive). Also, the results for the fold change in test [2] (setting [4]) and in test [2] (setting [5]) were 0.833 (inactive) and 1.45, respectively. The cell count in test [2] (setting [6]) stood at 2650; in test [2] (setting [7]) it was 3180. Besides, the z-score in test [3] is -0.435 (inactive).
`CCCCCN=c1ccn(Cc2ccccc2)c2ccccc12`: the remaining activity in test [1] is 114% (inactive). Further, the values for the fold change in test [2] (setting [4]) and in test [2] (setting [5]) were 1.09 (inactive) and 0.778, respectively. Also, the figures for the cell count in test [2] (setting [6]) and in test [2] (setting [7]) were 1550 and 1420, respectively. Also, the z-score in test [3] is -0.705 (inactive).
As for `c1ccc2cc(C3=NCCN3)ncc2c1`, the remaining activity in test [1] was 113% (inactive). In addition, the fold change in test [2] (setting [4]) is 0.991 (inactive); in test [2] (setting [5]), 0.685. In addition, the cell count in test [2] (setting [6]) came to 9570; in test [2] (setting [7]), 9660. For the same compound, in test [3], the z-score is -0.34 (inactive).
For `Cc1cc(C(=O)O)sc1C(N)C(=O)O` (stereo not given), in test [1], the remaining activity was 83.4% (inactive). Further, the fold change was 0.995 (inactive) in test [2] (setting [4]) and 1.22 in test [2] (setting [5]). Also, the values for the cell count in test [2] (setting [6]) and in test [2] (setting [7]) were 8770 and 8820, respectively. For the same compound, the z-score in test [3] is 0.285 (inactive).
As for `O=C1c2ccccc2C(Cc2ccncc2)(Cc2ccncc2)c2ccccc21`, the remaining activity in test [1] was 107% (inactive). For the same compound, the fold change in test [2] (setting [4]) was 0.992 (inactive); in test [2] (setting [5]), 1.04. The cell count amounted to 7700 in test [2] (setting [6]) and 7770 in test [2] (setting [7]). Besides, in test [3], the z-score was -0.13 (inactive).
For `CCn1c(=O)n(C2=C(CO)CN(CC3CCCCCCC3)CC2)c2ccccc21`, the remaining activity in test [1] is 102% (inactive). Also, the figures for the fold change in test [2] (setting [4]) and in test [2] (setting [5]) were 0.951 (inactive) and 1.46, respectively. Besides, the cell count in test [2] (setting [6]) amounted to 7150; in test [2] (setting [7]), 7510. Moreover, the z-score in test [3] was -0.665 (inactive).
`Cc1cc(C)cc(C(=O)N(C)[C@H](Cc2ccc(-c3ccccc3)cc2)C(=O)N[C@@H](Cc2c[nH]c3ccccc23)C(=O)O)c1`: the remaining activity in test [1] was 125% (inactive). The fold change in test [2] (setting [4]) is 0.884 (inactive); in test [2] (setting [5]), 0.967. Also, the cell count in test [2] (setting [6]) turned out to be 8970; in test [2] (setting [7]) it was 10100. The z-score in test [3] was 7.92 (active).
With `Clc1cccc2c1CN(C1=NCCN1)C2`, in test [1], the remaining activity was 99.4% (inactive). The fold change was 0.914 (inactive) in test [2] (setting [4]) and 0.792 in test [2] (setting [5]). For the same compound, the cell count was determined as 9080 in test [2] (setting [6]) and 9940 in test [2] (setting [7]). In test [3], the z-score was -0.085 (inactive).
Consider `C[C@@H]1CC2C3CCC4=CC(=O)C=CC4(C)C3(F)[C@@H](O)CC2(C)C1(O)C(=O)CO` (stereo not given in full), for which the remaining activity in test [1] was 110% (inactive). The fold change in test [2] (setting [4]) was 0.804 (inactive); in test [2] (setting [5]), 0.753. Further, the cell count in test [2] (setting [6]) turned out to be 7230; in test [2] (setting [7]), 8990. Also, the z-score in test [3] is 0.725 (inactive).
Consider `O=[N+]([O-])c1cc2nc(O)c(O)nc2cc1[N+](=O)[O-]`, for which the remaining activity in test [1] is 103% (inactive). Moreover, the fold change is 0.896 (inactive) in test [2] (setting [4]) and 1.68 in test [2] (setting [5]). Also, the cell count was found to be 8310 in test [2] (setting [6]) and 9280 in test [2] (setting [7]). Further, in test [3], the z-score is -0.355 (inactive).
For the compound `CO[C@]12C[C@@H](COC(=O)c3cncc(Br)c3)CN(C)[C@@H]1CC1=CN(C)C3C=CC=C2C13` (stereo not given in full), the remaining activity in test [1] is 107% (inactive). In addition, the results for the fold change in test [2] (setting [4]) and in test [2] (setting [5]) were 0.94 (inactive) and 0.794, respectively. Besides, the cell count in test [2] (setting [6]) was 7700; in test [2] (setting [7]), 8200. Besides, the z-score in test [3] is 0.455 (inactive).
With `COc1cccc(CCc2ccccc2OCC[C@@H]2C[C@@H](O)CN2C)c1`, in test [1], the remaining activity is 109% (inactive). In addition, the fold change in test [2] (setting [4]) is 1.04 (inactive); in test [2] (setting [5]), 0.632. Besides, the figures for the cell count in test [2] (setting [6]) and in test [2] (setting [7]) were 7340 and 7050, respectively. Also, the z-score in test [3] was -0.705 (inactive).
In the case of `CC#CCOC(=O)C1=CCCN(C)C1`, in test [1], the remaining activity is 109% (inactive). Moreover, the fold change in test [2] (setting [4]) is 0.936 (inactive); in test [2] (setting [5]) it was 0.732. For the same compound, the values for the cell count in test [2] (setting [6]) and in test [2] (setting [7]) were 8580 and 9170, respectively. Besides, the z-score in test [3] was -0.46 (inactive).
Regarding `C[C@H]([C@@H](O)c1ccc(O)cc1)N1CCC(Cc2ccccc2)CC1` (racemic), in test [1], the remaining activity is 93.2% (inactive). In addition, the fold change in test [2] (setting [4]) was 0.927 (inactive); in test [2] (setting [5]), 0.793. The cell count came to 8080 in test [2] (setting [6]) and 8720 in test [2] (setting [7]). Also, the z-score in test [3] was -1.02 (inactive).
For `O=C(NCCCN1CCC2(CC1)OCc1ccccc12)[C@H]1CCCN1Cc1ccccc1`, in test [1], the remaining activity was 123% (inactive). Also, the fold change in test [2] (setting [4]) was 0.953 (inactive); in test [2] (setting [5]), 1.86. The cell count is 7790 in test [2] (setting [6]) and 8180 in test [2] (setting [7]). In addition, the z-score in test [3] is -0.88 (inactive).
Consider `O=c1[nH]ccc2c(S(=O)(=O)N3CCCNCC3)cccc12`, for which the remaining activity in test [1] was 105% (inactive). For the same compound, the fold change in test [2] (setting [4]) is 0.922 (inactive); in test [2] (setting [5]), 0.813. Also, the cell count stood at 9480 in test [2] (setting [6]) and 10300 in test [2] (setting [7]). In test [3], the z-score is -0.145 (inactive).
In the case of `CN(CCc1ccc(Cl)c(Cl)c1)CC(O)COc1ccc(NS(C)(=O)=O)cc1` (stereo not given), in test [1], the remaining activity was 107% (inactive). Besides, the fold change was 0.951 (inactive) and 0.956 (inactive) in test [2] (setting [4]); 1.56 and 0.961 in test [2] (setting [5]). Moreover, the cell count was 4180 and 6530 in test [2] (setting [6]); 4390 and 6830 in test [2] (setting [7]). Besides, the z-score in test [3] was 0.67 (inactive).
In the case of `CC1(C(=O)O)NCCc2cc(O)c(O)cc21` (stereo not given), the remaining activity in test [1] was 123% (inactive). Moreover, the fold change in test [2] (setting [4]) is 0.987 (inactive); in test [2] (setting [5]), 0.804. The figures for the cell count in test [2] (setting [6]) and in test [2] (setting [7]) were 8540 and 8650, respectively. The z-score in test [3] was -0.015 (inactive).
